# The full list was thinned out, with hits kept by preference.
# ClpP mod = qHTS Assay for Activators of ClpP; 1.9% of 340,000 active; ATP-dependent Clp protease proteolytic subunit (Bacillus subtilis (strain 168)), P80244; AID 651965, 2013; purified B. subtilis ClpP, FRET peptide cleavage, 20 min; Potency, µM (top dose mostly 57.5 µM); active = well fitted falling curve with a large enough effect; inconclusive = small, poorly fitted or top-dose-only effect; inactive = no such curve, though single readings can be large or run the other way; also: the source files actives as falling curves though it sought activators and does not explain the sign; nearly all actives have a fitted effect of over 65% in size
#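 Buffer: 100 mM Tris/HCl pH8, 100 mM KCl, 0.05% low protease BSA, 2.5% glycerol, 0.01% Tween-20. ClpP 10 microg/mL final; 20 min RT; delta FRET normalized to ADEP and DMSO controls.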
# Apoferritin bind = binds horse apoferritin like a general anesthetic; P02791; apoferritin/1-aminoanthracene competitive binding, fluorescence; Potency, µM (doses to about 77.5 µM), hits mostly inhibitors; 0.074% of 350,000 active; AID 485281; also: nearly all actives have a fitted effect of over 20% in size
#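 Read-out: endpoint 1-AMA fluorescence, excitation 380 nm and emission 535 nm, after compounds sit 10 min at room temperature with 10 uM horse-spleen apoferritin in 50% saturated 1-AMA/PBS. Values come from four-parameter Hill fits.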
# CBFb RUNX1 block = blocks binding between human CBF-beta and RUNX1 | Q01196+Q13951 | 230,000 tested, under 10 active | AID 1477 | Potency, µM (series often up to 59.8 µM), hits mostly inhibitors | AlphaScreen CBFb-His/RUNX1-biotin binding, biochemical
#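 Interaction loss through any mechanism counts as activity. Pre-formed complex of His-CBF-beta and biotin-RUNX1 (30 nM apiece) is incubated with compound 15 min, then with 50 ng nickel and 50 ng streptavidin beads for 90 min before AlphaScreen detection.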
# a7 integrin act = activators of alpha7 integrin expression for muscular dystrophy; alpha7betagal myoblasts, beta-gal FDG fluorescence, 48 h; Potency, µM (top dose mostly 38.3 µM), hits mostly activators; 0.064% of 350,000 active; also: nearly all actives have a fitted effect of over 60% in size
#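 Alpha7betagal+/- myoblasts (passage 13) were plated 16-24 hr, then exposed to compounds (1:260 dilution of DMSO stock) for 48 hours at 37C. After MPER lysis, β-galactosidase reporter activity was read as FDG fluorescence (ex 480/em 540) after 30 minutes.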
# Glioma ERSR ind = induces the endoplasmic reticulum stress response in human glioma cells; U87-MG GRP78 promoter luciferase reporter, 16 h; 0.02% of 420,000 active; Potency, µM, actives largely listed as activators; also: series mostly up to about 76 µM; nearly all actives have a fitted effect of over 35% in size
#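 ERSR induction read as luciferase luminescence (Bright-Glo, 10 min at room temperature) in stably transfected human U87-MG glioma cells exposed to compounds for 16 h, using GRP78 as sensor.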
# N370S GC mod = inhibitors or activators of N370S glucocerebrosidase for Gaucher disease. P04062. N370S GC spleen homogenate, 4MU-glucoside fluorescence. Potency, µM (highest dose often 59.4 µM), hits mostly inhibitors. 0.092% of 330,000 active
# A number is an active result; – = inactive; ? = inconclusive; · = not tested or not shown; ! = not confirmed by another sample; [ ] = another dose, or the depositor's remark. Unless noted, calls follow the shape of the dose curve; as a rule, active = well fitted curve in the direction sought with a large enough effect; inconclusive = small, poorly fitted or top-dose-only effect, or another doubt; inactive = no such curve, though single readings can be large; an effect the other way counts as inactive or inconclusive.
SMILES,ClpP mod,Apoferritin bind,CBFb RUNX1 block,a7 integrin act,Glioma ERSR ind,N370S GC mod
CC(=O)Nc1ccc2nc(-c3ccncc3)[nH]c2c1,25µM,–,–,–,–,–
COc1ccc2oc(C(=O)Nc3nc(-c4ccccn4)cs3)c(C)c2c1,–,·,·,–,–,–
CC(C)COc1ccc(-c2nnc(-c3ccco3)o2)cc1,16µM,–,–,–,–,–
CC1(C)CCC(=NNC(N)=S)CC1,–,·,·,–,–,·
Cc1c(N)nc([C@@H](CC(N)=O)NC[C@H](N)C(N)=O)nc1C(=O)N[C@H](C(=O)N[C@@H](C)[C@@H](O)[C@@H](C)C(=O)N[C@H](C(=O)NCCc1nc(-c2nc(C(=O)NCCCN[C@H](C)c3ccccc3)cs2)cs1)[C@H](C)O)[C@@H](O[C@H]1O[C@@H](CO)[C@H](O)[C@@H](O)[C@H]1O[C@H]1O[C@@H](CO)[C@@H](O)[C@H](OC(N)=O)[C@H]1O)c1cnc[nH]1,·,·,·,·,–,·
O=C(O)C(=O)Nc1cccc(C2=NN=N[N]2)c1,·,·,·,·,–,·
Fc1cccc(-c2cc3nc4c(c(N5CCOCC5)n3n2)CCCC4)c1,?,–,–,–,–,–
CC(=O)c1ccc(NS(=O)(=O)c2ccc(CC(C)C)cc2)cc1,–,35µM,–,–,–,–
COCCNC(=O)c1cc2c(-c3ccccc3F)nn(C)c2s1,25µM,–,–,–,–,–
COCCN(CCOC)c1ncnc2c1c(-c1ccccc1)cn2-c1ccc(C)c(Cl)c1,28.2µM,–,·,·,–,·
COc1ccc(CN2CCC(n3cc(C(=O)N4CCCC4)nn3)CC2)c(OC)c1C,·,·,·,·,–,·
Cc1cc2ccccc2c[n+]1C1CCCCC1,–,·,·,·,–,·
O=C(/C=C/c1ccc2c(c1)OCO2)NCCSCc1cccc(Cl)c1,32µM,–,–,–,–,–
Cn1cc(-c2cccc(Cl)c2)cc(C#N)c1=O,·,–,–,–,–,–
CCc1ccc(-n2nc(CO)c(C(=O)NCC(c3ccccc3)c3ccccc3)n2)cc1,?,–,·,·,–,·
COc1ccc(/C=N/N=C2/NC(=O)C(CC(=O)NC(C)C)S2)cc1 (stereo not drawn),14µM,–,–,–,–,–
COc1ccc(-c2cc3ccccc3oc2=O)cc1NC(=O)c1ccc(Br)o1,–,–,–,–,–,–
c1ccc(-n2cnnn2)cc1,·,·,·,·,–,·
Cc1cnc(SCc2ccccn2)nc1C1CCCN(C(=O)c2ccc3c(c2)OCCO3)C1 (stereo not drawn),·,·,·,·,–,·
COc1ccc(OC)c(-c2cc(C(=O)N3CCc4ccccc4C3)no2)c1,25µM,–,–,–,–,–
CN(C)c1ccc(/C=C/c2ccnc3ccc([N+](=O)[O-])cc23)cc1,–,·,·,·,–,·
Cc1ccc(-n2c(=O)c3c4c(sc3n(Cc3cc(=O)n5ccccc5n3)c2=O)CCC4)cc1C,28.2µM!,–,–,–,–,–
Cc1cc(C)cc(OCCSc2nc3ccc(NC(=O)c4cccs4)cc3s2)c1,–,–,·,·,–,·
Cc1cc(C)n(-c2ccc(C(=O)OCc3nnc(-c4ccccc4)o3)cc2)n1,35µM,–,–,–,–,–
CNc1oc(-c2ccccc2F)nc1S(=O)(=O)c1ccc(C)cc1,10µM,–,·,–,–,–
SMILES,ClpP mod,Apoferritin bind,CBFb RUNX1 block,a7 integrin act,Glioma ERSR ind,N370S GC mod
CC1=C(C(=O)N2CCOCC2)C(c2ccccc2F)C2=C(CC(C)(C)CC2=O)N1 (stereo not drawn),14µM,–,–,–[7.66 µM],–,–
COc1ccc(C(c2c(NC(C)=O)sc3c2CCCC3)N2CCN(CCO)CC2)cc1OC (stereo not drawn),–,–,–,–,–,14µM
CCn1cc(C(=O)OCC(=O)N2C(C)CCCC2C)c(=O)c2ccc(C)nc21 (stereo not drawn),16µM,?,–,–,–,–
Cc1ccc2c(c1)-c1ccccc1S(=O)(=O)N2,28.2µM,–,–,–,–,–
COc1cc2c(=O)n(Cc3ccccc3)c(=O)n(CC(=O)NCCc3ccccc3)c2cc1OC,28µM,–,–,–,–,–
C(=C\c1ccnc2ccccc12)/c1ccc(N(Cc2ccccc2)Cc2ccccc2)cc1,–,·,·,·,–,·

# Screening results as filed in PubChem.
